From PubChem BioAssay AID1159580 (chemical genetic matrix, 2015)
Several values for one entry are separate records, joined by “and”; a condition that tells them apart may be missing. Equal values may be shown once. Screen size: about 5,500 compounds; about 2,000 (36%) were called active. Another 18% or so got no clear call; they are omitted. No stated cut-off is given here; in the data, active means normalized growth mostly below about 0.91 (no sharp cut-off); inconclusive means no clear call, values can overlap the other calls; inactive means mostly above about 0.92. The list shows a part of the results.

Test: chemical genetic growth profiling, strain panel (AID 1159580);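 further: tested at 20 µM; growth read once vehicle control cultures reached saturation at 30 °C; 1 = growth at the plate median or of vehicle wells; lower values mean less growth of the strain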
Conditions: S. cerevisiae deletion strains, growth OD

Measured: normalized growth

COc1cc(CNC(=O)CCCC/C=C/C(C)C)ccc1O
inactive: locus YAL013W, strain DEP1, hits give low values 1.01 | locus YAL021C, strain ccr4, hits give low values 0.971 | locus YAL026C, strain drs2, hits give low values 0.994 | locus YAL030W, strain snc1, hits give low values 0.987 | locus YBL061C, strain skt5, hits give low values 0.99 | locus YBR009C, strain hhf1, hits give low values 0.951 | locus YBR021W, strain FUR4, hits give low values 0.978 | locus YBR023C, strain chs3, hits give low values 0.975 | locus YBR171W, strain sec66, hits give low values 0.979 | locus YBR229C, strain ROT2, hits give low values 0.994 | locus YBR231C, strain swc5, hits give low values 0.981 | locus YBR279W, strain paf1, hits give low values 0.983 | locus YCL011C, strain gbp2, hits give low values 0.979 | locus YCL016C, strain dcc1, hits give low values 0.989 | locus YCL029C, strain bik1, hits give low values 0.988 | locus YCL069W, strain vba3, hits give low values 0.992 | locus YCR088W, strain abp1, hits give low values 0.964 | locus YDL005C, strain med2, hits give low values 0.965 | locus YDL035C, strain GPR1, hits give low values 0.972 | locus YDL040C, strain nat1, hits give low values 0.997 | locus YDL074C, strain BRE1, hits give low values 0.979 | locus YDL101C, strain DUN1, hits give low values 1.01 | locus YDL134C, strain PPH21, hits give low values 1 | locus YDL185W, strain tfp1, hits give low values 0.986 | locus YDL192W, strain arf1, hits give low values 0.989 | locus YDR001C, strain nth1, hits give low values 0.997 | locus YDR069C, strain doa4, hits give low values 0.981 | locus YDR101C, strain arx1, hits give low values 0.969 | locus YDR137W, strain rgp1, hits give low values 0.997 | locus YDR159W, strain sac3, hits give low values 0.999 | locus YDR162C, strain NBP2, hits give low values 1.04 | locus YDR195W, strain ref2 0.959 | locus YDR297W, strain sur2, hits give low values 0.973 | locus YDR318W, strain mcm21, hits give low values 1 | locus YDR334W, strain swr1, hits give low values 0.998 | locus YDR335W, strain msn5, hits give low values 0.968 | locus YDR388W, hits give low values 0.99 | locus YDR392W, strain spt3, hits give low values 0.956 | locus YDR502C, strain sam2, hits give low values 0.961 | locus YEL003W, strain gim4, hits give low values 0.984 | locus YEL037C, strain rad23, hits give low values 0.99 | locus YEL061C, strain CIN8 (second series), hits give low values 0.983 | locus YEL061C, strain CIN8, hits give low values 1.01 | locus YER015W, strain faa2, hits give low values 1 | locus YER016W, strain bim1, hits give low values 1.01 | locus YER110C, hits give low values 0.969 | locus YER111C, strain swi4, hits give low values 0.991 | locus YER155C, strain BEM2 (second series), hits give low values 0.953 | locus YER155C, strain BEM2, hits give low values 0.994 | locus YER167W, strain BCK2, hits give low values 1.01 | locus YFR010W, strain ubp6, hits give low values 0.973 | locus YGL078C, strain dbp3, hits give low values 0.974 | locus YGL086W, strain mad1, hits give low values 0.996 | locus YGL167C, strain pmr1, hits give low values 0.988 | locus YGL173C, strain kem1, hits give low values 0.978 | locus YGL227W, strain vid30, hits give low values 0.975 | locus YGL240W, strain doc1, hits give low values 0.975 | locus YGL248W, strain PDE1, hits give low values 1.02 | locus YGL253W, strain hxk2, hits give low values 0.987 | locus YGR135W, strain pre9, hits give low values 0.991 | locus YGR252W, strain gcn5, hits give low values 0.898 | locus YHR013C, strain ard1, hits give low values 0.999 | locus YHR027C, strain rpn1, hits give low values 0.984 | locus YHR030C, strain SLT2, hits give low values 1.02 and 0.997 | locus YHR079C, strain IRE1 (second series), hits give low values 1 | locus YHR079C, strain IRE1, hits give low values 0.989 | locus YHR094C, strain hxt1, hits give low values 0.981 | locus YHR129C, strain ARP1, hits give low values 1.02 | locus YHR142W, strain chs7, hits give low values 0.998 | locus YHR200W, strain rpn10, hits give low values 1.01 | locus YIL066C, strain RNR3, hits give low values 1.01 | locus YIL073C, strain SPO22, hits give low values 0.972 | locus YIL125W, strain kgd1, hits give low values 0.993 | locus YIR030C, strain dcg1, hits give low values 0.986 | locus YJL092W, strain hpr5, hits give low values 0.99 | locus YJL095W, strain BCK1 (second series), hits give low values 0.986 | locus YJL095W, strain BCK1, hits give low values 1.05 and 0.999 | locus YJL115W, strain asf1, hits give low values 0.979 | locus YJL129C, strain trk1, hits give low values 0.955 | locus YJL134W, strain LCB3, hits give low values 1.01 | locus YJL154C, strain vps35, hits give low values 0.98 | locus YJL164C, strain tpk1, hits give low values 0.994 | locus YJL166W, strain qcr8, hits give low values 0.973 | locus YJL168C, strain set2, hits give low values 0.981 | locus YJL187C, strain SWE1 (second series), hits give low values 1.01 | locus YJL187C, strain SWE1, hits give low values 0.994
